Some test systems named below: NCI-H23 lung; NCI-H226 lung; NCI-H322M lung; HOP-62 NSCLC; NCI-H460 lung; HOP-92 NSCLC; NCI-H522 lung; A549/ATCC NSCLC; 786-0 renal; COLO 205 colon; DU-145 prostate; K-562 leukemia; MALME-3M melanoma; MDA-MB-231 breast; RXF 393 renal; SF-268 CNS; SF-295 CNS; SF-539 CNS; UACC-257 melanoma; M14 melanoma.
What all share (experiment): NCI-60 one-dose screen, 48 h (100 = growth as untreated, 0 = no growth, -100 = all killed)
Holding throughout (details): 10 µM unless noted

Molecules are shown by their SMILES. About 83,000 compounds went through this panel and 20% of them were active in at least one assay; those are over-represented in the sample as a whole.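 Plates (96-well) were seeded with cells, treated with compound at one concentration, and incubated for 48 hours before percent growth was determined.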 Values without a mark were called inactive. Calls of active or inactive are those of the source. Rule for the calls: active = growth percent below 10; inactive = the rest.

Consider `Cn1cc2c(=O)nc3c(-c4nc5ccccc5[nH]4)n[nH]n3c2n1`, for which the growth in the assay with NCI-H23 lung was 78.6%; in the assay on NCI-H226 lung it was 96.4%; with NCI-H322M lung, 91.8%; in the assay with HOP-62 NSCLC it was 73%; with NCI-H460 lung, 81.9%; in the assay on HOP-92 NSCLC, 83.6%. Moreover, the growth in the assay with NCI-H522 lung was -44.5% (active); with A549/ATCC NSCLC it was 79.2%; in the assay with 786-0 renal it was 80.7%; in the assay with COLO 205 colon, 114%; in the assay on DU-145 prostate it was 71.8%; in the assay on K-562 leukemia, 61.1%. The growth in the assay on MALME-3M melanoma is 74.1%; in the assay on MDA-MB-231 breast, 100%; in the assay on RXF 393 renal, 78.1%; in the assay on SF-268 CNS, 74.2%; with SF-295 CNS it was 106%; with SF-539 CNS, 97%. Further, the growth with UACC-257 melanoma is 72.9%; in the assay with M14 melanoma, 75.8%.

With `O=C(NNC(=S)Nc1ccccc1)c1ccncc1`, the growth in the assay on NCI-H23 lung was 102%; with NCI-H226 lung it was 105%; in the assay with NCI-H322M lung, 108%; with HOP-62 NSCLC, 106%; with NCI-H460 lung it was 118%; in the assay on HOP-92 NSCLC, 90.2%. Also, the growth in the assay on NCI-H522 lung was 97.3%; with A549/ATCC NSCLC, 107%; in the assay on 786-0 renal, 98.5%; in the assay with COLO 205 colon it was 128%; in the assay with DU-145 prostate it was 115%; in the assay on K-562 leukemia, 106%. In addition, the growth is 108% with MALME-3M melanoma; 111% in the assay with MDA-MB-231 breast; 114% in the assay with RXF 393 renal; 105% in the assay on SF-268 CNS; 110% with SF-295 CNS; 100% with SF-539 CNS. Moreover, the growth with UACC-257 melanoma was 110%; in the assay on M14 melanoma, 107%.

Take `CC[C@@H]1NC(=O)[C@H]([C@H](O)[C@H](C)C/C=C/c2ccc(CN3C(=O)C(C)=C(C)C3=O)cc2)N(C)C(=O)[C@H](C(C)C)N(C)C(=O)[C@H](CC(C)C)N(C)C(=O)[C@H](CC(C)C)N(C)C(=O)[C@@H](C)NC(=O)[C@H](C)NC(=O)[C@H](CC(C)C)N(C)C(=O)[C@H](C(C)C)NC(=O)[C@H](CC(C)C)N(C)C(=O)CN(C)C1=O`: the growth in the assay with NCI-H23 lung is 82.6%; with NCI-H226 lung, 65%; in the assay with NCI-H322M lung, 65.7%; in the assay on HOP-62 NSCLC, 70.7%; in the assay on NCI-H460 lung, 80.7%; in the assay with HOP-92 NSCLC it was 68.8%. The growth was 61.9% in the assay with NCI-H522 lung; 58.1% in the assay on A549/ATCC NSCLC; 97.6% in the assay on 786-0 renal; 72.8% with COLO 205 colon; 73.9% with DU-145 prostate; 70% in the assay with K-562 leukemia. The growth in the assay with MALME-3M melanoma is 88.2%; in the assay with MDA-MB-231 breast, 71.5%; in the assay with RXF 393 renal, 80%; in the assay on SF-268 CNS, 71%; with SF-295 CNS it was 69.4%; in the assay on SF-539 CNS, 86.9%. Further, the growth was 69.4% with UACC-257 melanoma and 60% in the assay on M14 melanoma.

For the compound `COc1cc(Cl)cc(-c2nn(C(=O)NS(=O)(=O)c3ccc(Cl)cc3)cc2-c2ccncc2)c1`, the growth with NCI-H23 lung was 89.1%; in the assay on NCI-H226 lung it was 70.7%; in the assay on NCI-H322M lung, 96.5%; with HOP-62 NSCLC, 59.4%; with NCI-H460 lung, 111%; in the assay with HOP-92 NSCLC, 26.6%. Besides, the growth in the assay with NCI-H522 lung is 74.3%; in the assay on A549/ATCC NSCLC, 65.1%; in the assay with 786-0 renal it was 67.9%; with COLO 205 colon it was 72.1%; in the assay on DU-145 prostate, 83.8%; with K-562 leukemia, 82.2%. Also, the growth is 78.1% with MALME-3M melanoma; 56.8% with MDA-MB-231 breast; 71.2% with RXF 393 renal; 67.5% with SF-268 CNS; 90.6% in the assay on SF-295 CNS; 39.6% with SF-539 CNS. Also, the growth in the assay on UACC-257 melanoma was 113%; with M14 melanoma, 72.7%.

For the compound `C=CCOc1ccc(/C=C2\SC(=S)N(CCc3ccc(O)cc3)C2=O)cc1`, the growth with NCI-H23 lung was 104%; in the assay on NCI-H226 lung it was 91.6%; with NCI-H322M lung it was 95.2%; in the assay with HOP-62 NSCLC it was 106%; in the assay on NCI-H460 lung, 97.4%; with HOP-92 NSCLC it was -2.76% (active). Besides, the growth with NCI-H522 lung was 11%; in the assay on A549/ATCC NSCLC, 88.8%; with 786-0 renal, 100%; with COLO 205 colon it was 114%; in the assay on DU-145 prostate, 98.3%; in the assay on K-562 leukemia, 62.1%. The growth in the assay on MALME-3M melanoma is 101%; in the assay with MDA-MB-231 breast, 90.2%; in the assay with RXF 393 renal, 114%; with SF-268 CNS, 91.4%; in the assay on SF-295 CNS it was 91.1%; with SF-539 CNS, 82.7%. Besides, the growth is 92.6% in the assay on UACC-257 melanoma and 103% with M14 melanoma.

In the case of `Cc1n(Cc2ccc3ccccc3c2)c(Cl)c(Cl)[n+]1Cc1ccc2ccccc2c1`, the growth with NCI-H23 lung was 25.6%; in the assay with NCI-H226 lung, 47.1%; in the assay with NCI-H322M lung, 76.2%; in the assay on HOP-62 NSCLC, 59.6%; with NCI-H460 lung it was 33.5%; in the assay with HOP-92 NSCLC it was -11.3% (active). The growth in the assay on NCI-H522 lung is 16.9%; in the assay with A549/ATCC NSCLC, 81.4%; in the assay on 786-0 renal, 50.2%; with COLO 205 colon, -46.6% (active); with DU-145 prostate, 48.3%; with K-562 leukemia it was 9.4% (active). Further, the growth in the assay with MALME-3M melanoma is -0.456% (active); in the assay on MDA-MB-231 breast, 10.6%; in the assay on RXF 393 renal it was 43.3%; in the assay with SF-268 CNS, 34.9%; in the assay on SF-295 CNS, 67.8%; in the assay on SF-539 CNS it was 54.4%. In addition, the growth with UACC-257 melanoma is -13.6% (active); in the assay on M14 melanoma, 10.9%.

Take `N#C/C(=C\c1ccc(Br)cc1)n1nnc2c(F)cccc21`: the growth in the assay on NCI-H23 lung was 10.3%; in the assay with NCI-H226 lung, 25.5%; in the assay with NCI-H322M lung, 0.929% (active); with HOP-62 NSCLC, 53.8%; in the assay on NCI-H460 lung, -33.7% (active); with HOP-92 NSCLC it was 19.2%. The growth in the assay with NCI-H522 lung is -52.1% (active); with A549/ATCC NSCLC, 14.8%; in the assay on 786-0 renal it was -13.5% (active); in the assay on COLO 205 colon, -15.9% (active); in the assay with DU-145 prostate it was 5.36% (active); in the assay with K-562 leukemia, 12%. Moreover, the growth with MALME-3M melanoma is -2.35% (active); in the assay with MDA-MB-231 breast, -10.6% (active); in the assay on RXF 393 renal it was -57.9% (active); in the assay with SF-268 CNS it was 20.3%; in the assay on SF-295 CNS, 24.7%; in the assay with SF-539 CNS it was -7.82% (active). Moreover, the growth in the assay with UACC-257 melanoma was -10.7% (active); in the assay on M14 melanoma it was 2.49% (active).
